In the library only some 3.5% were active in any assay of this set; here they are far more common.
TEAD-YAP inh: TEAD-YAP interaction inhibition | inhibition, % at 9.12 µM | HEK-TIYL cells, TEAD-Gal4/YAP UAS-luciferase luminescence | 640,000 tested, 1.4% active; in the data active = inhibition above about 32%;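 note: 0% = median of test compound wells and 100% = reference inhibitor wells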
FBW7 act: human FBW7 E3 ligase activation, primary screen; 650,000 tested, 0.13% active; Q969H0; AID 1259310; AlphaScreen FBW7–phospho-cyclin E peptide binding, activator screen; normalized activity (activation), % at 26.1 µM; in the data active = normalized activity above about 1.9%;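 note: purified mutant Fbw7 with reduced substrate affinity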
MITF inh: human MITF inhibition, primary screen. AID 1259374. AlphaScreen MITF homodimerization, bead proximity signal. 650,000 tested, 0.91% active. inhibition, % at 2.6 µM; in the data active = inhibition above about 50%;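 note: 0% = vehicle wells with protein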
GPR151 ag: human GPR151 activation. AID 1508602. Q8TDV0. activation, % at 11.2 µM. PathHunter beta-arrestin GPR151 cells, luminescence. 650,000 tested, 1% active; in the data active = activation above about 4.9%;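 note: 0% = median of compound wells and 100% = cells with positive control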
Target sequence (Q8TDV0 whole entry, looked up): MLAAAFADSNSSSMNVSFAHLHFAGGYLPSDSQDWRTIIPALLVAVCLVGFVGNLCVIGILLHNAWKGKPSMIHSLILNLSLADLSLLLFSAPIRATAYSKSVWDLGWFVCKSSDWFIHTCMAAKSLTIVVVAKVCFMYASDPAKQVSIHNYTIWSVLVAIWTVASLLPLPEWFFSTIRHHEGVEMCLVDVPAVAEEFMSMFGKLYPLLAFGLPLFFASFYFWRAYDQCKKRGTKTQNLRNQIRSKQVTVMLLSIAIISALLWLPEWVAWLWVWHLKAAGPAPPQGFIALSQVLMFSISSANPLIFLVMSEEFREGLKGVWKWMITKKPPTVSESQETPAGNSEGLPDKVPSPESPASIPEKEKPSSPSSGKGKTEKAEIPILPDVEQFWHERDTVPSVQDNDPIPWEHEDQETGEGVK
The depositor's hits bear a star; ! = a repeat was not active.

SMILES	TEAD-YAP inh	FBW7 act	MITF inh	GPR151 ag
COc1oc(-c2ccc(C)cc2)nc1C(F)(F)F	14	2	10	-1
O=C1C(N2CCCCC2)=C/C(=N/S(=O)(=O)c2ccccc2)c2ccccc21	-6	0	13	-2
CCN1C(=O)C(=Cc2ccc(-c3ccc(C(C)=O)cc3)o2)C(=O)N(CC)C1=S	-7	0	78*	1
O=C(Nc1ccc(N2CCC(NCC3CCCO3)CC2)cc1)c1cccc(Cl)c1 (stereo not given)	-49	0	-5	-1
CCOC(=O)c1cnc2c(C)c(C)ccc2c1NCc1ccco1	-10	0	6	3
CCOc1ccc(CCNC(=O)c2cc([N+](=O)[O-])ccc2Cl)cc1OCC	39*	1	16	0
COC(=O)c1ccc(C)c(NS(=O)(=O)c2ccc(F)cc2)c1	-4	0	-1	-2
O=C(O)c1ccc(Nc2nc(-c3ccc(O)c(O)c3)cs2)cc1	-4	0	92*	-2
CCCOC(=O)C1=C(C)NC2=C(C(=O)CC(c3ccc(OC)c(OC)c3)C2)C1c1ccccc1C (stereo not given)	0	0	-7	1
Cc1ccc(-c2ncn(-c3ccc(Nc4ncc5ccc(-c6cn[nH]c6C)cc5n4)cc3)n2)cn1	43*	0	4	0
CCn1nc(-c2ccc(C(F)(F)F)cc2)nc2c(=O)n(C)c(=O)nc1-2	-2	0	15	-8
c1cnc2c(CN3CCc4nncn4CC3)cccc2c1	10	0	-12	-1
COc1cc(C2C(C#N)=C(N)N(c3ccc(Br)cc3)C3=C2C(=O)CC(C)(C)C3)cc(OC)c1OC (stereo not given)	41*	0	3	1
O=C(CC12CC3CC(CC(C3)C1)C2)N1CCCCC1	-3	0	12	-1
CN(C)c1ccc(CN2CCN(Cc3ccc4c(c3)OCO4)CC2)cc1	-5	0	53*	-1
O=C(CSc1nnc2c(n1)[nH]c1ccccc12)Nc1ccc(Cl)cn1	57*	0	6	0
COc1ccc(/C=N/n2c(-c3ccco3)n[nH]c2=S)c(OC)c1OC	3	0	3	0
CC1=NOC(=O)/C1=C/c1ccccc1O	-5	0	55*	0
c1ccc2cc(CN3CCOCC3)ccc2c1	-17	0	-5	1
CCOC(=O)CSC1=C(C#N)C(c2ccco2)CC(=O)N1 (stereo not given)	55*	0	1	0
Cn1cc(-c2cccc3cnc(NC4CCN(C(=O)N5CCCC5)C4)nc23)cn1 (stereo not given)	39*	0	0	-1
CCOC(=O)N1CCc2c(sc(NC(=O)c3cc(Cl)sc3Cl)c2C#N)C1	32*	0	-6	-1
CC(C)(C)C1CCc2c(sc3nc(Cc4ccccc4)[nH]c(=O)c23)C1 (stereo not given)	-1	0	4	0
COc1cc(Nc2nc(N3CCCC3CO)nc3c2ncn3-c2ccsc2)cc(OC)c1OC (stereo not given)	18	0	20	-1
CNC1=C(N(Cc2ccc(Cl)c(Cl)c2)C(C)=O)C(=O)c2ccccc2C1=O	83*	0	10	-2
SMILES	TEAD-YAP inh	FBW7 act	MITF inh	GPR151 ag
O=C(O)c1ccc(N2N=C(c3ccccc3)/C(=C/c3ccco3)C2=O)cc1	1	-1	70*	0
Cc1ccc(NC(=O)CN(C)S(=O)(=O)c2ccc3c(c2)CCC(=O)N3)cc1C	-6	0	-18	0
COc1ccc(C2CNC(=O)C2)cc1OC1CCCC1 (stereo not given)	33*!	0	4	-1
CCCN1C(=O)c2cc(C(=O)NCc3ccccc3OC)ccc2C1O (stereo not given)	-2	0	-3	1
Cn1cc(-c2nc(Nc3ccc(-n4cnc(N5CCC(O)CC5)n4)cc3)ncc2Cl)cn1	72*	0	24	-1
COc1cc(C2Nc3ccc(C(=O)c4ccccc4)cc3NC3=C2C(=O)CC(C)(C)C3)ccc1O (stereo not given)	41*	0	-1	0
CN(C)c1ccc(C(=O)N2CCN(Cc3ccc4c(c3)OCO4)CC2)cc1	-12	-1	-5	1
Cc1ccc(C(=O)N=Nc2c(O)n(C)c3ccccc23)cn1	-14	0	7	1
COc1cc(OC)c(OC)cc1/C=C1\C(=O)NC(=S)N(c2cccc(F)c2)C1=O	6	0	54*	-2
COc1cc(COc2cccc3ccc(N4CCN(C(=O)c5ccco5)CC4)nc23)cc(OC)c1	35*	0	-1	0
O=C(NN=C1CCCC1)c1n[nH]c2c1CCC2	64*	0	5	1
Cc1ccc(C2=CC(c3ccc(Cl)cc3)n3nc(CCCO)nc3N2)cc1 (stereo not given)	7	0	16	-1
CCc1cc(-c2n[nH]c(C)c2-c2nc3ccccc3s2)c(O)cc1OC	35*	0	7	0
Cc1ccc(NC(=O)c2ccccc2Cl)cc1C	-9	0	3	-4
CCc1cccc(C)c1NC(=S)N(CCN1CCCCCC1)Cc1ccco1	7	3.2*	7	-2
c1ccc(CNc2ncnc3sccc23)cc1	2	0	-4	0
COc1ccc2c(c1)O/C(=C\c1ccc(OC(C)=O)c(OC)c1)C2=O	43*	0	-11	3
CN(C)S(=O)(=O)c1cccc(C(=O)OCC(=O)c2ccc(-c3ccccc3)cc2)c1	-12	0	-5	-1
O=C(Nc1ccc(S(=O)(=O)NCCc2ccccc2)cc1)c1ccc([N+](=O)[O-])cc1	32*	0	-15	-1
COc1cccc(C(=O)Nc2cccc(-c3cn4cccc(C)c4n3)c2)c1	-22	0	8	0
CCOc1cccc(C(=O)Nc2ccc3c(c2)OCCO3)c1	58*	0	2	-6
C#CC(O)(c1ccc(OC)cc1OC)c1ccc(OC)cc1OC	33*	0	0	-2
Cc1ncn(-c2ccc(Nc3ncc4cccc(-c5cccc(F)c5)c4n3)cc2)n1	0	0	12	-1
CC(=O)c1ccc(C(=O)N2CCOc3ccc(CN4CCN(C(C)=O)CC4)cc3C2)cc1	5	2.3*	5	0
CC1(C)CC(=O)c2c(oc3c(Cl)cc(NS(=O)(=O)c4ccccc4)cc23)C1	13	0	10	1
SMILES	TEAD-YAP inh	FBW7 act	MITF inh	GPR151 ag
COc1ccc(-c2csc(NC(=O)c3ccccc3NS(=O)(=O)c3ccc(C)cc3)n2)cc1	38*	0	-5	1
O=C(COc1ccccc1-c1ccccc1)N/N=C/c1ccncc1	52*	1	15	-2
COc1ccc(NC(=S)NCC(c2ccco2)N2CCCC2)cc1 (stereo not given)	2	0	6	-1
O=C(Nc1ccc2c(c1)CN(C(=O)c1csnn1)CC2)c1ccc(C(F)(F)F)cc1	33*	0	-3	-1
O=C1C=C(CSc2nc3[nH]ncc3c(=O)n2-c2ccccc2Cl)NC2C=CC(Br)=CN12 (stereo not given)	-4	0	20	0
CC(=O)Oc1cccc2ccc(/C=C/c3cc4c(cc3Cl)OCO4)nc12	-23	0	15	0
COc1ccccc1N1C(=O)NC(=O)/C(=C\c2ccc(O)c(O)c2)C1=O	-3	0	56*	-1
O=C1CSC(c2cccc(Br)c2)N1c1cc(Cl)cc(Cl)c1 (stereo not given)	-16	0	5	0
O=C1C[C@@H](c2ccccc2)Oc2cc(O)cc(O)c21	-21	0	-13	-3
Cc1ccc(C(=O)Nc2ncc(C)s2)c(C)c1	80*	0	6	-4
